Source: PubChem
Many of the other results were omitted from the sample, so hits are more common in it than they were.
mHTT CaM bind = disrupts binding of mutant huntingtin to calmodulin; P42858; AlphaScreen His-mHTT/GST-CaM binding, luminescence; inhibition, % at 15 µM; hit rate 3.6% among 190,000; AID 1671202;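 note: 0% = both proteins with DMSO and 100% = one protein alone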
Pf apPOL block = Pf-apPOL DNA polymerase inhibition. inhibition, % at 10 µM. Recombinant Pf-apPOL, molecular beacon fluorescence, 1.5 h. AID 1794808. hit rate 0.25% among 210,000
Starred values were filed as active, the others as inactive; i = inactive; · = no result given. Cut-off read from the data, not from the text of the source: active = inhibition above about 50%; inactive = the rest.

SMILES	mHTT CaM bind	Pf apPOL block
Nc1c(C(=O)C23CC4CC(CC(C4)C2)C3)sc2sc3c(O)cc(=O)[nH]c3c12	52*	·
Nc1nc(NC(=O)c2ccc(Cl)cc2)nn1-c1ccccc1	2	-3
Cc1ccc(C2CC(c3ccc(Br)cc3)=NN2S(C)(=O)=O)cc1 (stereo unspecified)	0	-6
Cn1cnc2ccc(-c3noc(Cc4ccccc4Cl)n3)cc21	25	-1
O=C(NCc1cccc(F)c1)c1ccc(NC(=O)C2CC2)cc1N1CCCCC1	10	-1
O=S(=O)(Nc1ccccc1F)c1ccc2[nH]c3c(c2c1)CCCC3	56*	-6
O=C(NCC1CCCO1)c1cc2cc([N+](=O)[O-])ccc2oc1=O (stereo unspecified)	-5	-4
O=C(NCc1ccco1)C1c2ccccc2CCN1C(=O)C1CC1 (stereo unspecified)	-6	-2
COc1ccc(-c2nnc(NC(=O)c3ccc(S(=O)(=O)N4CCOCC4)cc3)o2)cc1	6	-6
COc1ccc(OC)c(CNC(=O)c2cn(C)c(=O)c3c2c2ccccc2n3C)c1	31	-5
CCOC(CNC(=O)c1ccc2c(c1)ncn2-c1ccc(C)c(Cl)c1)OCC	9	26
Cc1ccc(-n2cnc3cc(C(=O)NCc4ccco4)ccc32)c(C)c1	13	27
O=C1CCCC(=O)N1c1ccc(NC2CCCc3ccccc32)c([N+](=O)[O-])c1 (stereo unspecified)	63*	-19
O=C(C1CCCCC1)N1CCCC(c2ccnc(Nc3cccc(F)c3)n2)C1 (stereo unspecified)	72*	-3
O=C(Nc1ccc(C(F)(F)F)cc1)C(NS(=O)(=O)c1cccs1)c1ccccc1 (stereo unspecified)	84*	-1
O=C(Nc1ccc(Br)cc1)c1nc[nH]c1C(=O)O	80*	-3
Cc1ccc(C(=O)N2CCC(CC(=O)NCCCN(C)c3ccccc3)CC2)cc1	51*	-4
OC1(c2ccccc2)CCN(Cc2ccccc2)C1 (stereo unspecified)	-4	-4
CC(=O)c1cccc(NS(=O)(=O)c2ccc3[nH]c4c(c3c2)CCCC4)c1	84*	0
O=c1[nH]c(-c2ccccc2O)nc2ccccc12	-9	2
Cc1ccc(/C=C(\C#N)c2nc(-c3ccc(Br)cc3)cs2)o1	14	-1
O=C(NCC1(O)CCOc2ccccc21)C1CC=CCC1 (stereo unspecified)	-4	1
CNC(=O)N1CCCC(c2cccc(C(=O)NCc3ccc(OC)cc3OC)c2)C1 (stereo unspecified)	13	-3
CCCC(=O)NC(c1ccccc1Cl)c1ccc2cccnc2c1O (stereo unspecified)	100*	0
Oc1ccc(Br)cc1C1=NNC(c2cccs2)C1 (stereo unspecified)	44	1
SMILES	mHTT CaM bind	Pf apPOL block
COc1ccc(CC(=O)N2CCc3c(c(-c4nc(Cc5ccccc5)no4)nn3C)C2)cc1	-3	-1
Cc1cccc(NC(=O)N2CCn3cccc3C2C(C)C)c1 (stereo unspecified)	4	-10
CCOc1ccc(N2CCN(C(=O)c3ccc(Cl)cc3)C(C)C2=O)cc1 (stereo unspecified)	-4	5
Cc1cc(Nc2ccc(Cl)cc2)n2nccc2n1	64*	-4
CC(=O)N1CCc2cc(Br)cc(S(=O)(=O)Nc3ccc(C)c(Cl)c3)c21	5	-6
COc1ccccc1CNc1ccc2c(c1)CCC2	79*	5
Cc1ccc(C(NC(=O)CC(C)C)c2ccc3cccnc3c2O)cc1 (stereo unspecified)	34	-2
COc1ccccc1C(=O)N1CCC(COc2ccc(C(=O)NC(C)C)cc2)CC1	1	-4
Cc1nn(C)c(C)c1S(=O)(=O)N1CCC(n2c(-c3ccsc3)nc3cccnc32)C1 (stereo unspecified)	8	-1
O=c1[nH]c2cc(Cl)c(Cl)cc2nc1CN1CCN(c2ccccc2)CC1	52*	6
COc1ccccc1NC(=O)c1nn(C)cc1Br	-3	61*
CSc1ccccc1C(=O)Nc1ccc2c(c1)C(=O)N(C)CCO2	-11	-8
Cc1nc(-c2ccc(F)cc2)nc2c1CC(=O)N2CC(C)C	-7	-2
CC(C)NC(=O)c1ccccc1NC(=O)CN(c1ccccc1F)S(=O)(=O)c1ccccc1	3	92*
O=C(Cc1nnc(-c2cccc(F)c2)o1)N1CCCCC1	-1	-2
N#C/C(=C\C=C\c1ccco1)c1nc2ccccc2s1	76*	-10
Fc1ccccc1/C=N\n1c(-c2ccccc2)n[nH]c1=S	i	·
Cc1ccc(-c2csc(Nc3ccccn3)n2)c(C)c1	3	-1
CC(=O)c1c(-c2ccccc2)c2cc(Br)ccc2[nH]c1=O	58*	1
COc1ccc(C(C[N+](=O)[O-])c2c[nH]c3ccccc23)cc1 (stereo unspecified)	36	-2
COc1ccc(-c2nn(CN3CCN(C(c4ccccc4)c4ccccc4)CC3)c(=S)n2C)cc1OC	2	·
CCN1c2ccc(F)cc2C(=O)NC12CCN(C(=O)c1cccc(Cl)c1)CC2	-3	2
CC(=O)NCc1csc(C2CCN(C(=O)c3ccc(F)cc3F)CC2)n1	-2	-2
CN(c1ccccc1)C(C(=O)NC1CCCC1)c1cc2c(cc1[N+](=O)[O-])OCO2 (stereo unspecified)	16	-6
O[C@H]1C[C@H](c2ccccc2)N(Cc2cccs2)C[C@@H]1n1cc(C2CC2)nn1	74*	-3
SMILES	mHTT CaM bind	Pf apPOL block
Cn1c(N2CCC(C(=O)NCc3ccc(Cl)cc3)CC2)cc(=O)n(C)c1=O	35	3
O=C(Nc1ccc(Cl)c(Cl)c1)C1(c2ccccc2)CCOCC1	29	-5
COCCNC1=NCCNC12CCN(S(=O)(=O)c1ccc(Cl)cc1)CC2	-6	-2
C#CCSc1nncn1C(=O)/C=C/c1ccco1	6	·
O=C(Nc1cccc(F)c1)c1ccc(N2CCC(NCc3cc(Cl)ccc3O)C2)nc1 (stereo unspecified)	70*	-4
COc1cccc(-c2ccc3nc(N4CCC(C(=O)NCCN(C)C)CC4)sc3n2)c1	18	-3
COc1cccc(C2C(C#N)=C(N)OC3=C2C(=O)CCC3)c1 (stereo unspecified)	0	-7
CC(C)(C)c1ccc(-c2nc3cc(N)ccc3o2)cc1	27	-7
O=C(O)CN1C(=O)/C(=C\c2ccco2)SC1=S	3	·
Cc1nc2ccc(NC(=O)c3cccnc3)cc2c(=O)n1-c1ccc(F)cc1	3	-5
Cc1cc(NC(=O)C2CN(S(C)(=O)=O)CC23CCCCC3)ccc1F (stereo unspecified)	6	-1
Cc1cccc(C2=NC3(CCN(CC(=O)NCc4ccc(Cl)cc4)CC3)NC2=O)c1	53*	11
CCCNC(=O)c1cc2c(s1)CCN(C(=O)c1ccc(Cl)cc1)C2	7	-8
COc1ccccc1CC(=O)N1CCCC1c1ccc(C)cc1 (stereo unspecified)	-5	-2
O=S(=O)(NCCc1ccccc1)c1cc(Cl)ccc1Cl	-23	3
COc1cc(Nc2nc(-c3cc(C)ccc3C)cs2)c(OC)cc1Cl	74*	-1
CC1CC(=O)Nc2c1c(NC(=O)c1ccc(S(=O)(=O)N3CCOCC3)cc1)nn2C (stereo unspecified)	100*	-6
CC1CCN(C(c2ccc(N(C)C)cc2)c2cc(C(C)(C)C)c(O)c(C(C)(C)C)c2)CC1 (stereo unspecified)	66*	-7
COc1ccc(C2CC(c3ccc(F)cc3)=NN2C(=O)CN2CCCCC2)cc1 (stereo unspecified)	28	-4
Cn1c(-c2ccc(S(=O)(=O)O)o2)nc2ccccc21	-3	2
COc1cc(C)c(CN2CCc3c([nH]c4ccccc34)C2)cc1C	100*	-7
CCC(=O)N1CCc2c(c(C(=O)NCc3ccc4c(c3)OCO4)nn2C)C1	30	-5
O=C(Nc1ccc(N2CCCN(C(=O)c3ccccc3)CC2)nc1)C1CC1	2	0
COC(CNC(=O)c1ccc(N2CCc3ccccc32)c([N+](=O)[O-])c1)OC	58*	-4
N/C(=N\OC(=O)CC(NC(=O)C(F)(F)F)c1ccccc1)c1nonc1N (stereo unspecified)	i	-3
COc1ccc(C(=O)N2CCC(c3nc(C(=O)N4CCCC4)c(C)o3)CC2)cc1	0	-4
